# Screens: PubChem, Broad Institute
# Not all results are given here.
# aSyn 5UTR act = Activators via SNCA 5'UTR binding, MLPCN | alpha-synuclein 5'UTR reporter, activators screen | activity score, % (tested at 7.5 µM), hits read low | 7.1% of 300,000 active; in the data active = activity score below about -60%
# * hit, by the source's call.
SMILES,aSyn 5UTR act
N#C/C(=C\c1ccncc1)c1nc2ccccc2[nH]1,-77.2*
O=C(CSc1ncnc2sc3c(c12)CCCC3)c1ccccc1,-76.9*
COc1ccc(Cc2nnc(NC(=O)c3ccco3)s2)cc1,-62.1*
Cc1ccc(NC(=O)c2ccc(OC(=O)COc3ccc(Cl)cc3C)cc2)cc1,-79.5*
CC(C)(C)C(=O)Nc1sc(-c2ccccc2)cc1C(=O)O,-87.0*
O=c1cc(-c2ccc(F)cc2)oc2ccccc12,-96.9*
O=C(Nc1ccc(Nc2ccccc2)cc1)c1ccccc1,-176.5*
CCCc1cc2c(cc1NC(=O)c1ccc(C(C)(C)C)cc1)OCO2,-74.3*
Clc1cccc2sc(-c3nnc(-c4ccccc4)o3)c(Cl)c12,-136.9*
COc1ccc(NC(=O)Nc2ccccn2)cc1OC,-79.4*
COc1ccc(NC(=O)c2oc3ccccc3c2NC(=O)C2CCCO2)cc1OC (stereo not drawn),-116.0*
CCOC(=O)c1ccc2nc(C)c(CCC(C)=O)c(Cl)c2c1,-108.4*
O=C(Nc1ccccc1)Nc1cccc2nsnc12,-272.2*
CSc1ccc(/C=N/NC(=O)c2ccc(O)cc2)cc1,-116.9*
CCOC(=O)c1ccc2nc3c(cc2c1)CCS3,-148.5*
CCOC(=O)c1ccc(-c2ccc(C=O)o2)cc1,-146.3*
COc1ccc(/C(N)=N/OC(=O)c2ccc(C)c([N+](=O)[O-])c2)cc1OC,-126.0*
O=C(c1ccc(COc2ccccc2Br)cc1)N1CCCCC1,-77.4*
N#Cc1nc(-c2ccc(Cl)cc2)oc1NCc1ccco1,-108.2*
CCc1ccc(NC(=O)Nc2ccsc2C(=O)OC)cc1,-65.4*
O=C(/C=C/c1c[nH]c2ccccc12)c1cccc2ccccc12,-94.7*
Nc1nc(N2CCN(C(=O)c3ccco3)CC2)nc2ccccc12,-102.0*
CSc1ccc(-c2sc(Nc3cccc4ccccc34)n[n+]2-c2ccccc2)cc1,-143.4*
Cc1nc2sc(C(=O)c3ccccc3)c(N)c2c(C)c1C,-67.8*
Cc1ccc(CSc2nnc(SCC(=O)N/N=C/c3c(C)nn(-c4ccccc4)c3C)s2)cc1,-114.5*
SMILES,aSyn 5UTR act
O=[N+]([O-])c1cccc(-c2nnc(-c3ccccc3F)o2)c1,-161.5*
COc1ccc(N2Cc3ccc(OC)c(OC)c3C2=O)cc1,-223.7*
CCSc1nnc(NC(=O)c2ccccc2)s1,-94.5*
O=C(Nc1nc(NC(=O)c2ccco2)n(-c2ccccc2)n1)c1ccccc1,79.0
O=[N+]([O-])c1ccc(O)c(/C=N/Nc2ccccc2Cl)c1,-85.2*
CN(C)c1cccc(C(=O)NCC(c2ccco2)N(C)C)c1 (stereo not drawn),-75.5*
C=CCSc1nc2ccccc2n1C(=O)/C=C/c1cc(OC)c(OC)c(OC)c1,-172.3*
COc1cc([N+](=O)[O-])ccc1NC(=O)Nc1ccc2c(c1)OCCO2,-72.4*
Cc1ccnc(NC(=O)/C=C/c2ccccc2[N+](=O)[O-])c1,-118.2*
Cc1cc(O)ccc1Nc1nc(-c2cccnc2)cs1,-281.0*
COc1ccc(-c2nnc(-c3ccc(N(C)C)cc3)o2)cc1,-147.7*
Cc1sc2ncnc(N/N=C/c3cccc(O)c3)c2c1C,-74.8*
COc1cccc(NC(=O)NCCC2=CCCCC2)c1,-183.5*
CCOc1ccc(-c2cnc3ccccc3n2)cc1,92.2
CC(=O)/C=C(\C)Nc1ccc(-c2cnc(-c3ccccc3)o2)cc1,-94.9*
OC1CCCN(C(=S)Nc2ccc(SC(F)F)cc2)C1 (stereo not drawn),-68.3*
c1ccc(-c2ccc(SCc3cccnc3)nn2)nc1,-74.5*
CCC(C)(C)c1ccc2c(c1)C(=O)c1ccccc1C2=O,-71.5*
Cc1cnc(NC(=O)COc2ccccc2Cl)s1,82.0
Cc1cccnc1NC(=S)NC(=O)/C=C/c1ccco1,-88.7*
O=C(/C=C/c1ccc(OC2CSC2)cc1)c1ccccc1,-152.7*
O=c1c2ccccc2nc2ccc(N3CCOCC3)nn12,-84.8*
COCCn1c(C)cc(/C=C2/SC(=O)N(C(C)C(=O)OC)C2=O)c1C (stereo not drawn),-153.5*
CC(C)(C)Cc1nnc(NC(=O)c2ccco2)s1,-77.1*
Cc1ccc(NC(=O)c2nnn(-c3ccc4c(c3)OCCO4)c2N)cc1,-148.6*
SMILES,aSyn 5UTR act
COc1cccc(/C=N/n2c(=O)[nH]c3ccccc32)c1OC,-163.7*
COC(=O)c1ccc(OCc2cc(=O)n3ccsc3n2)cc1,-133.9*
C=CCc1ccc(OCc2ccc(C(=O)O)o2)c(OC)c1,-120.7*
CCOc1ccccc1C1N=C(c2ccc(OC)cc2)CC(c2ccccc2O)N1 (stereo not drawn),-233.8*
O=C(c1ccco1)N1CCc2ccccc21,-97.4*
Brc1ccc(Sc2cnc3ccccc3n2)cc1,-77.1*
Nc1cc(N)nc(SCC(=O)Nc2ccc(Br)cc2Cl)n1,-79.3*
CC1(C)CC(=O)C=C(NNC(=O)c2ccccc2O)C1,-92.6*
O=c1c2cc(-c3ccccc3)sc2ncn1/N=C/c1ccco1,-140.3*
C#CC(=O)N(c1ccc(OC)cc1OC)C(C(=O)NC1CCCC1)c1cccs1 (stereo not drawn),92.0
COCc1nc(-c2ccc(-c3ccccc3)nc2OC)no1,-100.3*
COc1cccc(OCc2nc3ccccc3[nH]2)c1,-136.9*
NC(=O)c1ccccc1NC(=O)CCc1ccccc1,-113.0*
O=c1/c(=C/c2ccccn2)sc2nc3ccccc3n12,-173.8*
CCCCN(CC)CCCNC(=O)c1cc2c(=O)n(CC)c3ccccc3c2s1,-320.7*
Fc1c(F)c(F)c(N/N=C/c2c[nH]c3ccccc23)c(F)c1F,-103.1*
COCCN=c1scc(-c2cccs2)n1/N=C(\C)c1ccco1,-153.0*
Cc1cc2nc(-c3cccc(NC(=O)c4ccc(Br)o4)c3)oc2cc1C,-77.1*
Oc1ccccc1C(Nc1nccs1)c1ccc2cccnc2c1O (stereo not drawn),76.9
Cc1cc(-n2c(C)cc(C(=O)COc3ccccc3[N+](=O)[O-])c2C)no1,-67.5*
COc1ccc2oc(C(=O)OCC(=O)/C(C#N)=C(\C)N)c(C)c2c1,-81.3*
CC(=O)OCC(=O)N1N=C(c2ccc3ccccc3c2)CC1c1ccccc1 (stereo not drawn),-106.2*
CCN(CC)CCNC(=O)c1cc2c(=O)n(C)c3ccccc3c2s1,-70.2*
Cc1cc(/C=C2/NC(=O)N(c3ccccc3)C2=O)c(C)n1C(C)C,-64.2*
C/C(=N\Nc1nc2ccccc2c(=O)n1O)c1ccco1,-119.4*
SMILES,aSyn 5UTR act
COc1cccc(-c2nc(-c3ccc4c(c3)NC(=O)CO4)cs2)c1,-197.1*
COc1ccc2sc3ccccc3c(=O)c2c1,-169.7*
COc1ccc(/C(N)=N/OC(=O)c2ccco2)cc1,60.2
Cc1ccc(C)c(NC(=O)c2cnn(-c3ccccc3)c2C)c1,-81.4*
CC(=O)c1ccc(OCc2cc(C(=O)N3CCCCC3c3cccnc3)no2)cc1 (stereo not drawn),-82.8*
CCCOc1ccccc1C1CC(=O)Nc2cc3c(cc21)OCCO3 (stereo not drawn),103.3
Cc1cnc(NC(=O)c2ccc(OCC3CCCO3)cc2)s1 (stereo not drawn),79.1
C(=N\Nc1ccccn1)/c1ccc(N2CCOCC2)cc1,-182.4*
COc1ccc(/C=C/C(=O)O/N=C(\N)c2ccccc2)cc1OC,-138.4*
CCCCNC(=O)Nc1ccc(C2SCCS2)cc1,-91.5*
Cc1ccc2nc(SCC(=O)c3ccc(Cl)s3)[nH]c2c1,-66.2*
O=C(c1cc(-c2ccccc2O)on1)N1CCOCC1,-115.4*
Cc1ccc(C)c(C(=O)Nc2nc3ccccc3[nH]2)c1,-69.4*
COc1cc(N=Nc2ccc3ccccc3c2)ccc1O,-144.2*
CC1=NN(c2ccccc2)C(=O)C1N=Nc1cccc(O)c1 (stereo not drawn),-137.6*
O=C(NC(=S)Nc1ccccn1)c1cccc([N+](=O)[O-])c1,-89.3*
